Reference: the supplement of paper PMC12024424

system: Staphylococcus aureus Sa2 (MRSA, cystic fibrosis isolate); test: growth reduction vs untreated control (OD550); higher = stronger antibacterial activity; details: 0.1 mM; 24 h
Protocol: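 Single-dose screen of the MedChem Express Drug Repurposing Library (0.1 mM, 1% DMSO) against planktonic MRSA S. aureus Sa2 (CF isolate) in TSB in 96-well plates, 37 °C aerobic, 24 h. Assays were run in triplicate and repeated twice.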

Growth reduction, 100%:
CC1CS(=O)(=O)CCN1/N=C/c1ccc([N+](=O)[O-])o1 (centres undefined) [Nifurtimox]
Cc1cc(Nc2ncc(Cl)c(Nc3ccccc3S(=O)(=O)C(C)C)n2)c(OC(C)C)cc1C1CCNCC1 [Ceritinib]
CCN(C/C=C\c1ccc(C2CCCCC2)c(Cl)c1)C1CCCCC1
CCCCCCCCOc1ccccc1C(=O)Nc1ccc(C(=O)OCC[N+](C)(CC)CC)cc1 [Otilonium (bromide)]
O=C(NS(=O)(=O)c1ccc(Br)s1)c1ccc(Cl)cc1Cl [Tasisulam]
Clc1ccc(COC(Cn2ccnc2)c2ccc(Cl)cc2Cl)c(Cl)c1 (centres undefined) [Miconazole (nitrate)]
CN(C(=O)CN(CCO)CC(=O)N(C)C(C)(C)Cc1ccccc1)C(C)(C)Cc1ccccc1 [Oxethazaine]
CC(C)(C)Cn1c(N)nc2ccc(-c3[nH]c(C(C)(C)C)nc3-c3ccc(F)cc3)nc21 [Ralimetinib dimesylate]
Cc1cn(-c2cc(NC(=O)c3ccc(C)c(Nc4nccc(-c5cccnc5)n4)c3)cc(C(F)(F)F)c2)cn1 [Nilotinib]
